According to PubChem BioAssay:
Activity calls are given as the source filed them.

Experiments:
[1] = small molecules captured by biotinylated probe aFSTL3 – biochemical, small-molecule microarray, fluorescence 635/667, stem cell growth factor project, primary screen (AID 1064); conditions: higher = more signal;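 note: measures binding of the biotinylated anti-FSTL3 antibody to printed compounds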
[2] = binders from COS7 lysate, DM2A8 probe, primary screen, torsin A project, cell lysate, small-molecule microarray, fluorescence 635/667 (AID 1065); conditions: higher = more signal, COS7 lysate expressing mutant human TOR1A
[3] = small molecules captured by biotinylated probe aFGF2 – biochemical, small-molecule microarray, fluorescence 635/667, stem cell growth factor project, primary screen (AID 1067); conditions: higher = more signal;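 note: measures binding of biotinylated aFGF2 protein to printed compounds on slides; z-score merges feature fluorescence and signal-to-noise across triplicate slides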
[4] = small molecules captured by biotinylated probe aFGF10 – biochemical, small-molecule microarray, fluorescence 635/667, stem cell growth factor project, primary screen (AID 1071); conditions: higher = more signal;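 note: score merges 667 nm spot intensity and signal to noise from triplicate slides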
[5] = target: Neurogenic locus notch homolog protein 2 (Homo sapiens) (UniProt Q04721); experiment: small molecules binding Notch2 protein – biochemical, small-molecule microarray, 635 nm fluorescence, stem cell growth factors, primary screen (AID 1073); conditions: higher = more signal
Chain of Neurogenic locus notch homolog protein 2 (Homo sapiens) (Q04721 whole entry, looked up, canonical isoform): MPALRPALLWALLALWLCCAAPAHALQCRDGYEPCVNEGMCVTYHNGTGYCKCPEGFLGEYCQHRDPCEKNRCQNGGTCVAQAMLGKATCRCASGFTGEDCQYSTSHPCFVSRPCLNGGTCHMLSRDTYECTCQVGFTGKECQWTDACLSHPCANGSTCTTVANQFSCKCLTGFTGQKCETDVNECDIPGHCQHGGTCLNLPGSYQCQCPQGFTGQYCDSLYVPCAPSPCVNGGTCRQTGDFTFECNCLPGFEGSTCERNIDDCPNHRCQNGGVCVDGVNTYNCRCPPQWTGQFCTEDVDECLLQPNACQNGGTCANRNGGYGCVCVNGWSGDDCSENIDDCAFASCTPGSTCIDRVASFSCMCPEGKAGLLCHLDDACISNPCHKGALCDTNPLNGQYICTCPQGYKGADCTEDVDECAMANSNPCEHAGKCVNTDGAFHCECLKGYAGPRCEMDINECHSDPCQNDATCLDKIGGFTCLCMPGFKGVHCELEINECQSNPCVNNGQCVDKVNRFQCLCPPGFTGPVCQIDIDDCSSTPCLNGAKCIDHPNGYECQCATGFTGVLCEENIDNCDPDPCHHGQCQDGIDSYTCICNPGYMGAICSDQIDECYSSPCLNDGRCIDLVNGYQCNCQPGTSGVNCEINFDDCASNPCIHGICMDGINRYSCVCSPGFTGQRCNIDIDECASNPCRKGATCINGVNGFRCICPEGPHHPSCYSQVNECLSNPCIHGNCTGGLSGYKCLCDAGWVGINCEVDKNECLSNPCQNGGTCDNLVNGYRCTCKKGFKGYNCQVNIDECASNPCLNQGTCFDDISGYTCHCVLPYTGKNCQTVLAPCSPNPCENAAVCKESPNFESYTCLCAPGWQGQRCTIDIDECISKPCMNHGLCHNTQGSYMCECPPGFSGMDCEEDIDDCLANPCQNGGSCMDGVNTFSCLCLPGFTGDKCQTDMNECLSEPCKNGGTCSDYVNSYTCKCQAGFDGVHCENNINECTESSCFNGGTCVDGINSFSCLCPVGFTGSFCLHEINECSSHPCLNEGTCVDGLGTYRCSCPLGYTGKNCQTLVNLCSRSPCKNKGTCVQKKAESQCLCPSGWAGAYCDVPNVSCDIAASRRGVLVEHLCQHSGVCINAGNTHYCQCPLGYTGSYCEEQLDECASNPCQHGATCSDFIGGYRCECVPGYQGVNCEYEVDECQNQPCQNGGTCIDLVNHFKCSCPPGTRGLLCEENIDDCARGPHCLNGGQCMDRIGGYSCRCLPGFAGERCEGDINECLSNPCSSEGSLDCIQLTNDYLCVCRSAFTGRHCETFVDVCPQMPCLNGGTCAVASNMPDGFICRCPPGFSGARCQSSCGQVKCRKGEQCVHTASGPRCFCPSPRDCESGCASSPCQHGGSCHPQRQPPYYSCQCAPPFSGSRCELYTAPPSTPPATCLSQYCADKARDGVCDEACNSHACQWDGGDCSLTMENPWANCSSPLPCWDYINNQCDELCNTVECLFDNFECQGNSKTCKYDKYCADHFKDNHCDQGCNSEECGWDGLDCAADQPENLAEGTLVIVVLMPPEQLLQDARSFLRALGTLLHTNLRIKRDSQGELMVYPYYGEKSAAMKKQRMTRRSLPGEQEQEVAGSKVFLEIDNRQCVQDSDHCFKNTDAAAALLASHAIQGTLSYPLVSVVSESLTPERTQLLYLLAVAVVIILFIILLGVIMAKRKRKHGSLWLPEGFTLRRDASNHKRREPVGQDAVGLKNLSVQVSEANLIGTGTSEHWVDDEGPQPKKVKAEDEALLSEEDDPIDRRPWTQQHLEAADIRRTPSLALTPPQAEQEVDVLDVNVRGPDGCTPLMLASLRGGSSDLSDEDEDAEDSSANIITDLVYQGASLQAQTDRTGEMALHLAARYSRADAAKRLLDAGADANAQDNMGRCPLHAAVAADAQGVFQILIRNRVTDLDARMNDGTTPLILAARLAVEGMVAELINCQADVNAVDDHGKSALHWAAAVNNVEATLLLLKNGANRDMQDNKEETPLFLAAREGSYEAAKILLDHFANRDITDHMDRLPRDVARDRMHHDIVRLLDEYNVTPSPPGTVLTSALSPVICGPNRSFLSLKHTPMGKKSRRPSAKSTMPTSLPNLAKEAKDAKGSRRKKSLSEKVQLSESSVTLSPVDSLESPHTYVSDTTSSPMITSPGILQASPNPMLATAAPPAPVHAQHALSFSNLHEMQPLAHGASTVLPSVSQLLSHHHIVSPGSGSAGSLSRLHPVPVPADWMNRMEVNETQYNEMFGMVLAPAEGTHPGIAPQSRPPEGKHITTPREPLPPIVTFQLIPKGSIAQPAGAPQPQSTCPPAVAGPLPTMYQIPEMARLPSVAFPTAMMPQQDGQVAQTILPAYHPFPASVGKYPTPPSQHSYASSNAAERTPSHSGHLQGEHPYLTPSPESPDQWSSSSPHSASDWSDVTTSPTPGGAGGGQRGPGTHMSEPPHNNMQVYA

[6] = target: Pro-neuregulin-1, membrane-bound isoform (Homo sapiens) (UniProt Q02297); experiment: small molecules binding neuregulin-1 protein – biochemical, small-molecule microarray, fluorescence 635/667, psychiatric disease protein project, primary screen (AID 1075); conditions: NRG1 binding, 635 nm fluorescence, higher = more signal;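 note: score combines 667 nm spot fluorescence with signal to noise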
Chain of Pro-neuregulin-1, membrane-bound isoform (Homo sapiens) (Q02297 whole entry, looked up, the tested form may be a part, canonical isoform): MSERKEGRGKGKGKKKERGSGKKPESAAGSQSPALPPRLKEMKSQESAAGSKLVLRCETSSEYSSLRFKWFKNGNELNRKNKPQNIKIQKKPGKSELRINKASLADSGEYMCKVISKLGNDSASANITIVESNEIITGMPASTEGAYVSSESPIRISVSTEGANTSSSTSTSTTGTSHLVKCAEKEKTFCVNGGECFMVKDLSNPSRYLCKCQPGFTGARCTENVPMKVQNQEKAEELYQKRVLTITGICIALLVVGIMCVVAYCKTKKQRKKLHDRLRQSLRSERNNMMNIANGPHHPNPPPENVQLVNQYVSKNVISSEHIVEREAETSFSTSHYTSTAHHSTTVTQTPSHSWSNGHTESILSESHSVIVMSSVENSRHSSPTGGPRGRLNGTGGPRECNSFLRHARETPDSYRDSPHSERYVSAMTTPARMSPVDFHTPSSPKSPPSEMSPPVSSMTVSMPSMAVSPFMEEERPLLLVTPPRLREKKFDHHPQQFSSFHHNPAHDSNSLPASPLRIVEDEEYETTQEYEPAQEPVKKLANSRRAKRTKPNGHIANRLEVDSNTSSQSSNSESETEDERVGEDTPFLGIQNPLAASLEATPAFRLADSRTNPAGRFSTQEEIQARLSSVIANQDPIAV

[7] = tested on: Neuregulin-1 EGF-like domain; experiment: small molecules binding NRG1 EGF domain – biochemical, small-molecule microarray, 635 nm fluorescence, primary screen (AID 1081); conditions: higher = more signal;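 note: binding of the protein to compounds printed on small-molecule microarray slides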
[8] = FRG1 expression reporter modulators in myotubes – cell-based, C2C12 myotubes, firefly/Renilla luciferase, luminescence, FRG1 inhibition for FSHD, primary screen (AID 1084); conditions: FRG1 promoter luciferase, higher = more signal, called active from +8 up or from −8 down
[9] = small molecules captured by biotinylated probe aFST – biochemical, small-molecule microarray, fluorescence 635/667, stem cell growth factor project, primary screen (AID 1086); conditions: higher = more signal;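 note: score merges 667 nm fluorescence with signal-to-noise of each printed compound spot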
[10] = binders of probe aHhip on microarray, primary screen, stem cell growth factor project, biochemical, small-molecule microarray, fluorescence 635/667 (AID 1087); conditions: higher = more signal;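 note: score merges spot fluorescence at 667nm with spot signal to noise ratio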
[11] = tested on: PRMT1 (protein arginine N-methyltransferase 1); experiment: small molecules binding arginine methyltransferase PRMT1 – biochemical, small-molecule microarray, 635 nm fluorescence, primary screen (AID 1088); conditions: higher = more signal;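 note: binding of Prmt1 protein to compounds spotted on small-molecule microarray slides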
[12] = growth effects on S. cerevisiae YJM789 – YJM789 clinical isolate, OD600, 24 h, basal, primary screen (AID 1089); conditions: higher = more signal, called active from +8 up or from −8 down;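 note: growth of clinical yeast isolate S. cerevisiae YJM 789 seeded 1000 cells per well; test concentration not given here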
[13] = S. pombe growth modifiers, basal conditions – strain 972, OD600, 24 h, no modulator, primary screen (AID 1090);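 note: basal condition with compound alone and no growth modifier present; test concentration not given here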; conditions: S. pombe 972 growth, higher = more signal, called active from +8 up or from −8 down
[14] = budding yeast growth modifiers under rapamycin – strain BY4716, OD600, 96 h, primary screen (AID 1091); note: test concentration not given here; conditions: S. cerevisiae BY4716 + rapamycin, higher = more signal, called active from +8 up or from −8 down
[15] = target: Torsin-1A-interacting protein 2 (Homo sapiens) (UniProt Q8NFQ8); experiment: small molecules binding lysate-expressed LULL1 – cell lysate, human LULL1 lysate, 635/667 nm fluorescence, primary screen (AID 1092); conditions: small-molecule microarray, hLULL1 lysate binding, 635 nm fluorescence; higher = more signal;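 note: probe is lysate of COS7 cells overexpressing human LULL1; score merges per-feature 667 nm fluorescence with signal-to-noise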
Chain of Torsin-1A-interacting protein 2 (Homo sapiens) (Q8NFQ8 whole entry, looked up): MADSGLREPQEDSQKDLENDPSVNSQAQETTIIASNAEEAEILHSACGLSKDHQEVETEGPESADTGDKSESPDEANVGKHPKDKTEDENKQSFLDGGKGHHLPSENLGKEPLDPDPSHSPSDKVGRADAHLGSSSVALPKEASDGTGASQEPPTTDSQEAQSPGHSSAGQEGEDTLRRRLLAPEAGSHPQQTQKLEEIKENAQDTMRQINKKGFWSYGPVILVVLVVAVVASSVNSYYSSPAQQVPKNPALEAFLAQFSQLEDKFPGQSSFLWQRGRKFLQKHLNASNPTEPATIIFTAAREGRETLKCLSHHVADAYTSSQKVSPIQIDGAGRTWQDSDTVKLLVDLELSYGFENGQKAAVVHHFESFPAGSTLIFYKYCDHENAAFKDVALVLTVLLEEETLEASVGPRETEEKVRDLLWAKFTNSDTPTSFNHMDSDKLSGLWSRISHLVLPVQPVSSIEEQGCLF

[16] = optical density change of DRC41 E. coli – strain DRC41, OD650, 24 h, E. coli filamentation project, primary screen (AID 1093);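 note: MC1000 strain lacking acrAB efflux and sulA so SOS filamentation is blocked; test concentration not given here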; conditions: E. coli DRC41 growth, higher = more signal, called active from +8 up or from −8 down
[17] = probe aLefty2 binding to arrayed compounds – biochemical, biotinylated probe, 635/667 nm fluorescence, primary screen (AID 1094); conditions: small-molecule microarray, higher = more signal;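 note: score merges spot fluorescence near 667 nm with spot signal-to-noise ratio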
[18] = tested on: Noggin (protein binding on small-molecule microarray); experiment: small molecules binding Noggin protein – biochemical, 635/667 nm fluorescence, primary screen (AID 1095); conditions: 635 nm fluorescence, higher = more signal;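 note: score merges 667 nm feature fluorescence with signal to noise over triplicate slides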
[19] = target: Neurogenic locus notch homolog protein 3 (Homo sapiens) (UniProt Q9UM47); experiment: small molecules binding NOTCH3 protein – biochemical, 635/667 nm fluorescence, primary screen (AID 1096); conditions: small-molecule microarray, 635 nm fluorescence, higher = more signal
[20] = probe aEGFR binding to arrayed compounds – biochemical, biotinylated probe, 635/667 nm fluorescence, primary screen (AID 1097); conditions: small-molecule microarray, higher = more signal;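 note: probe is a biotinylated anti-EGFR antibody binding compounds printed on slides; score combines fluorescence near 667 nm and signal to noise of each spot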

Structure (SMILES) | composite z-score [1] | composite z-score [2] | composite z-score [3] | composite z-score [4] | composite z-score [5] | composite z-score [6] | composite z-score [7] | z-score [8] | composite z-score [9] | composite z-score [10] | composite z-score [11] | z-score [12] | z-score [13] | z-score [14] | composite z-score [15] | z-score [16] | composite z-score [17] | composite z-score [18] | composite z-score [19] | composite z-score [20]
CC(=O)C1=CCC(c2ccccc2)N(S(=O)(=O)c2ccc(C)cc2)C1 (stereo not given) | 0.174 | 0.453 | 0.0592 | 0.679 | 0.691 | 0.628 | 1.23 | -2.72 (inactive) | 0.57 | -0.0142 | 1.53 | -1.31 (inactive) | 0.888 (inactive) | 4.92 (inactive) | 2.6 | -1.03 (inactive) | -0.0118 | 0.229 | 0.821 | -0.039
O=C1N(CCS(=O)(=O)c2ccccc2)Cc2ccccc2C[C@]12N=C(c1ccc(OCCCO)cc1)O[C@@H]2c1ccccc1 | 1.36 | 0.97 | 0.0901 | -0.0674 | 0.633 | 1.33 | 1.31 | -0.436 (inactive) | 0.607 | -0.27 | 1.54 | -0.452 (inactive) | 1.2 (inactive) | 4.94 (inactive) | 3.45 | 0.175 (inactive) | 0.366 | 1.2 | 1.05 | 0.177
CC(C)NC(=O)[C@@H]1c2ccccc2C(=O)N(Cc2ccccc2Cl)[C@H]1c1ccc(CO)cc1 | 0.717 | 0.337 | -0.145 | -0.277 | -0.387 | 1.49 | 1.39 | -1.84 (inactive) | -0.216 | -0.137 | 1.4 | 0.759 (inactive) | 0.247 (inactive) | 0.173 (inactive) | 1.8 | 1.19 (inactive) | -0.053 | -0.384 | 0.143 | -0.287
CC(C)OC(=O)CC(=O)CC(O)c1ccc(C#N)cc1 (stereo not given) | 0.401 | 0.435 | 0.0798 | 0.356 | 1.29 | 0.366 | 0.552 | -0.711 (inactive) | 0.712 | 0.0722 | 0.269 | -2.05 (inactive) | 0.331 (inactive) | -0.602 (inactive) | 1.85 | 0.0935 (inactive) | 0.403 | -0.263 | 0.14 | 0.0541
COCCCNC(=O)[C@@]1(C)c2ccccc2C(=O)N(Cc2cc(C(F)(F)F)cc(C(F)(F)F)c2)[C@H]1c1ccc(CO)cc1 | 0.472 | -1.39 | -0.103 | -0.635 | -0.664 | 1.59 | 0.738 | -1.29 (inactive) | -0.0412 | -0.134 | 1.55 | -0.122 (inactive) | 0.585 (inactive) | -0.777 (inactive) | 3.01 | 0.666 (inactive) | -0.166 | -1.08 | -0.134 | -0.26
CC(C)(C)N1CC=CC23O[C@@H]4/C=C\CCCOC(=O)C4[C@H]2C(=O)N(CCO)[C@@H]3C1=O (stereo not given in full) | 0.29 | -1.05 | -0.045 | 0.588 | -0.931 | 0.208 | 0.938 | 0.911 (inactive) | -0.681 | -0.236 | -0.344 | 0.478 (inactive) | 0.224 (inactive) | -0.1 (inactive) | 1.94 | 1.54 (inactive) | -0.241 | -0.551 | -0.871 | -0.272
Cc1ccc(S[C@]2(C(=O)O)CC(=O)N(C3Cc4ccccc4C3)[C@@H]2c2ccc(CO)cc2I)cc1 | 1.43 | -0.269 | -0.0692 | 0.117 | -0.634 | 0.899 | 0.78 | 0.788 (inactive) | -0.154 | -0.0581 | 0.46 | -1.47 (inactive) | -1.01 (inactive) | 1.6 (inactive) | 2.32 | -0.263 (inactive) | 0.125 | -1.02 | -0.891 | -0.132
COC(=O)[C@@]1(Cc2ccc(F)cc2)[C@H]2c3cc(C(=O)N(C)C)n(CCc4ccccn4)c3C[C@H]2CN1C(=O)c1ccccc1 | 0.681 | 0.466 | 0.723 | 0.759 | 1.52 | 0.183 | 1.09 | 1.98 (inactive) | 2.35 | 0.178 | 1.16 | 2.9 (inactive) | 0.423 (inactive) | -0.616 (inactive) | 3.94 | 0.196 (inactive) | -0.0278 | 0.259 | 0.861 | 0.709
CC(C)(C)OC(=O)CC[C@@]1(C(=O)NCCN2CCOCC2)N=C(c2ccc(OCCCO)cc2)O[C@@H]1c1ccccc1 | 1.11 | 1.4 | 0.0189 | 0.262 | 1.28 | 1.75 | 1.2 | 0.951 (inactive) | 0.972 | 0.167 | 1.57 | -0.444 (inactive) | 0.0418 (inactive) | -0.552 (inactive) | 3.1 | 1.03 (inactive) | 0.37 | 0.755 | 0.807 | 0.285
COC(=O)C(CC#Cc1ccc2c(c1)[C@]1(C(=O)N2)[C@H](C(=O)NC[C@H](O)c2ccccc2)[C@H]2C(=O)O[C@H](c3ccccc3)[C@H](c3ccccc3)N2[C@@H]1c1ccc(OCCO)cc1)C(=O)OC | 1.4 | 1.2 | 0.225 | 0.641 | 1.37 | 1.41 | 1.3 | 1.9 (inactive) | 2.31 | -0.447 | 1.54 | 2.7 (inactive) | 1.16 (inactive) | 3.93 (inactive) | 3.62 | -0.207 (inactive) | 0.14 | 1.87 | 1.05 | 0.345
